Measurements reported in article PMC7862700, “An all-to-all approach to the identification of sequence-specific readers for epigenetic DNA modifications on cytosine”.

Assays:
Assay in all cases: DAPPL (digital affinity profiling via proximity ligation, sequencing); 10 mM Tris-HCl pH 7.5, 50 mM NaCl, 1 mM DTT, 4% glycerol, room temperature, 30 min; GST-TFs on glutathione beads, 16-mer random dsDNA library, 0.1% formaldehyde crosslink after washing; high values mean tight binding
FLI1 = target: T1, FLI1 (Homo sapiens, UniProt Q01543 1-452); conditions: protein: recombinant; tags: N-terminal GST; dsDNA, one strand shown
T1 sequence: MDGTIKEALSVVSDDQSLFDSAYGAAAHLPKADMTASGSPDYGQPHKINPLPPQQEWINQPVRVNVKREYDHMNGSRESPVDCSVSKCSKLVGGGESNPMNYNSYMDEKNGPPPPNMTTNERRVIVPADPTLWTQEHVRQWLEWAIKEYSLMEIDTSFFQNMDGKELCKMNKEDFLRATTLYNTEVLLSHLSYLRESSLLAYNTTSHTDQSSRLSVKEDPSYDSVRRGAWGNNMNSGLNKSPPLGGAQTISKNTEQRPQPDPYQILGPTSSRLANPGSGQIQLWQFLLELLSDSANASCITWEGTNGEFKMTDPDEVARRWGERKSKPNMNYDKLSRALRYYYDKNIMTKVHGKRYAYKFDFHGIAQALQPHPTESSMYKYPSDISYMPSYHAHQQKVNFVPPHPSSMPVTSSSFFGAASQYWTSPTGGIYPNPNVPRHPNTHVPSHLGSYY
Outline: (§1)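 Beads coated with glutathione captured GST-fused human transcription factors that had been expressed in yeast, and the factors were then given DNA barcodes and pooled with a tag-only sample. The pools were incubated with 200 nmole of a random double-stranded 16-mer DNA library in Tris/NaCl/DTT/glycerol buffer for 30 min at room temperature, washed, crosslinked with 0.1% formaldehyde and proximity-ligated with BsaI/T4 ligase at 37 °C for 1 h. PCR amplification and Illumina NextSeq500 sequencing came last. Binding signal is each hexamer's read frequency for a factor divided by its frequency for the tag-only sample.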

ELK1 = target: T2, ELK1 (Homo sapiens, UniProt P19419 1-428); conditions: protein: recombinant; tags: N-terminal GST; dsDNA, one strand shown
T2 sequence: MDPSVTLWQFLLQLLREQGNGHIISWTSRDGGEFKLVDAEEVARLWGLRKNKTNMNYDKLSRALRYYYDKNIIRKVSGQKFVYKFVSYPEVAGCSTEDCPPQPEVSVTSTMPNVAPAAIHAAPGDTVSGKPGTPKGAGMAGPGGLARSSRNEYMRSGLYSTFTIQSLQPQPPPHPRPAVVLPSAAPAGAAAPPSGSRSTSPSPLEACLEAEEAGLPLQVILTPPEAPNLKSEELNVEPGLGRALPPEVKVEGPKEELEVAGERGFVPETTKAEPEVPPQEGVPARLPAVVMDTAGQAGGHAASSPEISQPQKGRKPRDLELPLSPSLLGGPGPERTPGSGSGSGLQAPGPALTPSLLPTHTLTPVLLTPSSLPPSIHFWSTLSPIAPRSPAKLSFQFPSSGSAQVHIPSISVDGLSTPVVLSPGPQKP
Outline: as §1

GABPA = target: T3, GABPA (Homo sapiens, UniProt Q06546 1-454); conditions: protein: recombinant; tags: N-terminal GST; dsDNA, one strand shown
T3 sequence: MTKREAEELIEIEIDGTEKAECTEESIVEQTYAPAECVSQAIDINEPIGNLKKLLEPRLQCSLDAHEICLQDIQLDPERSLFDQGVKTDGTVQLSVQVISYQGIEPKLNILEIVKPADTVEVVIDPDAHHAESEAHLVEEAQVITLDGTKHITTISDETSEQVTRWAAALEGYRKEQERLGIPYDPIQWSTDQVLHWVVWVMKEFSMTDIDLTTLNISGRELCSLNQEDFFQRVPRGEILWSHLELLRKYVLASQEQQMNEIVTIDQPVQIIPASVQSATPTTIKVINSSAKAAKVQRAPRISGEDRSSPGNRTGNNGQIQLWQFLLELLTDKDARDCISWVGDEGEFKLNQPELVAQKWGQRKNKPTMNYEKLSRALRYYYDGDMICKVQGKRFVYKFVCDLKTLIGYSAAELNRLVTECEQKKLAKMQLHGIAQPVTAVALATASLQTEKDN
Outline: as §1

ERG = target: T4, ERG (Homo sapiens, UniProt P11308 1-479); conditions: protein: recombinant; tags: N-terminal GST; dsDNA, one strand shown
T4 sequence: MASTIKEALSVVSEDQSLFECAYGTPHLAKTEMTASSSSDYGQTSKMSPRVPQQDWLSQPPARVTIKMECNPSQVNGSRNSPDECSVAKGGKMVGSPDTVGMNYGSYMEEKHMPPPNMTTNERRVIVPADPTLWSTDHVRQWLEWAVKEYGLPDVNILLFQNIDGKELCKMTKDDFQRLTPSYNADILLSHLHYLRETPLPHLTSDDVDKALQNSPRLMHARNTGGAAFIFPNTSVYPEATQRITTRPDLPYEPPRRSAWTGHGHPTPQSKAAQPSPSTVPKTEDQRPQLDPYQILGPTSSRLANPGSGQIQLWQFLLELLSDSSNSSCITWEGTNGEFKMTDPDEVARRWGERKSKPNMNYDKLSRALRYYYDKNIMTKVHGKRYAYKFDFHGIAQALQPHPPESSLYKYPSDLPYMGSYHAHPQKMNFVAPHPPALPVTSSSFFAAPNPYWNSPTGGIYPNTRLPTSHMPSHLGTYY
Outline: as §1

ELF1 = ELF1 (Homo sapiens, UniProt P32519 1-619); conditions: protein: recombinant; tags: N-terminal GST; dsDNA, one strand shown
Outline: as §1

EHF = target: T5, EHF (Homo sapiens, UniProt Q9NZC4 1-300); conditions: protein: recombinant; tags: N-terminal GST; dsDNA, one strand shown
T5 sequence: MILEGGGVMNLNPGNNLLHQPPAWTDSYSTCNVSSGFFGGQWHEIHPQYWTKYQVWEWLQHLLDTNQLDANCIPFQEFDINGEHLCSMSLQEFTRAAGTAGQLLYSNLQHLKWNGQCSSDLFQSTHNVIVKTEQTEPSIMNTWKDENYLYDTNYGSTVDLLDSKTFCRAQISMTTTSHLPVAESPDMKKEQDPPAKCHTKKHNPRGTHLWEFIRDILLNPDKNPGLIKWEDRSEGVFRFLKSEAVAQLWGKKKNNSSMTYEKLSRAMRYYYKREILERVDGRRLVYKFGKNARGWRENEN
Outline: as §1

SPI1 = SPI1 (Homo sapiens, UniProt P17947 1-270); conditions: protein: recombinant; tags: N-terminal GST; dsDNA, one strand shown
Outline: as §1

SPIB = SPIB (Homo sapiens, UniProt Q01892 1-262); conditions: protein: recombinant; tags: N-terminal GST; dsDNA, one strand shown
Outline: as §1

ELK3 = target: T6, ELK3 (Homo sapiens, UniProt P41970 1-407); conditions: protein: recombinant; tags: N-terminal GST; dsDNA, one strand shown
T6 sequence: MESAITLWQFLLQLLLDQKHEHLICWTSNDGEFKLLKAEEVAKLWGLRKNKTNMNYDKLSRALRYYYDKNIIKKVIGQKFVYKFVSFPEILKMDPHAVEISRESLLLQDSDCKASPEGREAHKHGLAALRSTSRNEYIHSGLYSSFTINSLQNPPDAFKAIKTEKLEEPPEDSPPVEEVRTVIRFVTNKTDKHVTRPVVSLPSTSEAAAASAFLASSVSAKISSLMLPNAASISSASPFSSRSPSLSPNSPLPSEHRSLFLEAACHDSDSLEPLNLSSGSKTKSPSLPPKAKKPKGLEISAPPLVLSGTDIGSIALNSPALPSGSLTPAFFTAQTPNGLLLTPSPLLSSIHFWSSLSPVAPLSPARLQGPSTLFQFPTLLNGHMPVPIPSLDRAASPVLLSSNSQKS
Outline: as §1

FEV = target: T7, FEV (Homo sapiens, UniProt Q99581 1-238); conditions: protein: recombinant; tags: N-terminal GST; dsDNA, one strand shown
T7 sequence: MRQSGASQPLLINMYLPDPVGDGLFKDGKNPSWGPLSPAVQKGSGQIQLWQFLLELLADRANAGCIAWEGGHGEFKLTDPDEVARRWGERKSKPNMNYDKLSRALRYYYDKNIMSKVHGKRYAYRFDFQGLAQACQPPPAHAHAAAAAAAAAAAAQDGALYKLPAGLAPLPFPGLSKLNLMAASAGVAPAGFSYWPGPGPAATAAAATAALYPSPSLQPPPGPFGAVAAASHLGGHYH
Outline: as §1

ETV5 = ETV5 (Homo sapiens, UniProt P41161 1-510); conditions: protein: recombinant; tags: N-terminal GST; dsDNA, one strand shown
Outline: as §1

HSF1 = HSF1 (Homo sapiens, UniProt Q00613 1-529); conditions: protein: recombinant; tags: N-terminal GST; chain copies: 3; dsDNA, one strand shown
Outline: as §1

SPIC = target: T8, SPIC (Homo sapiens, UniProt Q8N5J4 1-248); conditions: protein: recombinant; tags: N-terminal GST; dsDNA, one strand shown
T8 sequence: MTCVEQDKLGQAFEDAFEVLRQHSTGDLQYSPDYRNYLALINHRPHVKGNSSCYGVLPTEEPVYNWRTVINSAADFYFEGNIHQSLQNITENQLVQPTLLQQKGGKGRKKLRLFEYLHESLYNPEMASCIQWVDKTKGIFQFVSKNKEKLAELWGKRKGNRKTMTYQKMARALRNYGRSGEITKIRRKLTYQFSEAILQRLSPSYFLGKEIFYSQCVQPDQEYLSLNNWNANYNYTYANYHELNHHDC
Outline: as §1

ELF4 = ELF4 (Homo sapiens, UniProt Q99607 1-663); conditions: protein: recombinant; tags: N-terminal GST; dsDNA, one strand shown
Outline: as §1

ELK4 = target: T9, ELK4 (Homo sapiens, UniProt P28324-2 1-405); conditions: protein: recombinant; tags: N-terminal GST; dsDNA, one strand shown
T9 sequence: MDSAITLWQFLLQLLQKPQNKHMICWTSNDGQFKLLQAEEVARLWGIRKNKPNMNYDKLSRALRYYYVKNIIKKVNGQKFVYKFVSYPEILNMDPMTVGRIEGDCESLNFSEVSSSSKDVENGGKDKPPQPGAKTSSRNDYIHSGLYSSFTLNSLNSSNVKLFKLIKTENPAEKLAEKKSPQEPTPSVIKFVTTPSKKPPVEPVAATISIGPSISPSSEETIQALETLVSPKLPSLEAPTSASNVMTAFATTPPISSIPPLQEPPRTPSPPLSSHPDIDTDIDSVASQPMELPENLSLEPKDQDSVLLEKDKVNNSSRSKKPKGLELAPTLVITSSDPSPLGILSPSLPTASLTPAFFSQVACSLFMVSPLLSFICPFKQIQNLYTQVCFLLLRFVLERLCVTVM
Outline: as §1

ETV2 = target: T10, ETV2 (Homo sapiens, UniProt O00321 1-342); conditions: protein: recombinant; tags: N-terminal GST; dsDNA, one strand shown
T10 sequence: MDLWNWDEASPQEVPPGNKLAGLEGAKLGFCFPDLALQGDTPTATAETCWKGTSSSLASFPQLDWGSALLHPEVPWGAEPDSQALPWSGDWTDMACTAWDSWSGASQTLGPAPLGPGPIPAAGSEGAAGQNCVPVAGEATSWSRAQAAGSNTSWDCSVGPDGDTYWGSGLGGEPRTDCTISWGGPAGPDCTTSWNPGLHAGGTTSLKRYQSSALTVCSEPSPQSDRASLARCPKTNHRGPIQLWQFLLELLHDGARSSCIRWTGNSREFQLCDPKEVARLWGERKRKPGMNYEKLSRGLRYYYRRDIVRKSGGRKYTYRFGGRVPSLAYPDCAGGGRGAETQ
Outline: as §1

ELF3 = target: T11, ELF3 (Homo sapiens, UniProt P78545 1-371); conditions: protein: recombinant; tags: N-terminal GST; dsDNA, one strand shown
T11 sequence: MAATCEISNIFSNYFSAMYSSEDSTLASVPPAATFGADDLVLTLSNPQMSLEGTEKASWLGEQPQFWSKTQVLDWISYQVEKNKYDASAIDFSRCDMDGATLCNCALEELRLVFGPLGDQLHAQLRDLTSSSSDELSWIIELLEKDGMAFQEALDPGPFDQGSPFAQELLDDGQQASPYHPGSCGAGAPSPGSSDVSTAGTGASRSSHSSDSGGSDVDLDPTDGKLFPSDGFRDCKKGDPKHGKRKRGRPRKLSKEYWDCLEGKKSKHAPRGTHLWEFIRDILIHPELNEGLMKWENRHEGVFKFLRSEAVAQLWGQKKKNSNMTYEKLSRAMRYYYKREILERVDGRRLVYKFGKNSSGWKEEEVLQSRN
Outline: as §1

CRX = CRX (Homo sapiens, UniProt O43186 1-299); conditions: protein: recombinant; tags: N-terminal GST; dsDNA, one strand shown
Outline: as §1

ETV1 = ETV1 (Homo sapiens, UniProt P50549 1-477); conditions: protein: recombinant; tags: N-terminal GST; dsDNA, one strand shown
Outline: as §1

Chain of ELF4 (Q99607 whole entry): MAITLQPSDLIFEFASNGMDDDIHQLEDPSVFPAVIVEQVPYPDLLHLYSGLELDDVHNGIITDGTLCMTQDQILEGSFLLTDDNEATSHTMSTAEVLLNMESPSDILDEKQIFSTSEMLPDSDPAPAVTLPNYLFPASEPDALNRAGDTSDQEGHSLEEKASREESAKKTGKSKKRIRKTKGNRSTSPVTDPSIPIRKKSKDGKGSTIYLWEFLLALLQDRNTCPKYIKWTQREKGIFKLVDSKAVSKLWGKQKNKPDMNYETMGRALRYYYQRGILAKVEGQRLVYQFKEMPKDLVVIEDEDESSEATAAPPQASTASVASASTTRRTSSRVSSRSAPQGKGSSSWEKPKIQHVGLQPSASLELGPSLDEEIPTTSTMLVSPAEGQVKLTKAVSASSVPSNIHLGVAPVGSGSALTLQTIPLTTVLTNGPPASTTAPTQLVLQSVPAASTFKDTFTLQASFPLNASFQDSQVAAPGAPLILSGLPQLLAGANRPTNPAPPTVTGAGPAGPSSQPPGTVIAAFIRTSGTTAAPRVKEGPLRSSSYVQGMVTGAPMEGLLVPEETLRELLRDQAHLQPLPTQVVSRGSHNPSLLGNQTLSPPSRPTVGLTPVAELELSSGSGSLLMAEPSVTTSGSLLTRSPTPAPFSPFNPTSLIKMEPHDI
Chain of SPIB (Q01892 whole entry): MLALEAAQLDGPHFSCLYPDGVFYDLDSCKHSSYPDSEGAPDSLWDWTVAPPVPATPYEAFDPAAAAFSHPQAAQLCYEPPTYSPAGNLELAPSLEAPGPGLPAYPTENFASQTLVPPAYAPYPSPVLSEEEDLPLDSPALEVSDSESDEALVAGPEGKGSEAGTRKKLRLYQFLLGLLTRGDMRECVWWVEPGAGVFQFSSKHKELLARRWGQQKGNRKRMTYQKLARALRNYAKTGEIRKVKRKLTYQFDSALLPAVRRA
Chain of CRX (O43186 whole entry): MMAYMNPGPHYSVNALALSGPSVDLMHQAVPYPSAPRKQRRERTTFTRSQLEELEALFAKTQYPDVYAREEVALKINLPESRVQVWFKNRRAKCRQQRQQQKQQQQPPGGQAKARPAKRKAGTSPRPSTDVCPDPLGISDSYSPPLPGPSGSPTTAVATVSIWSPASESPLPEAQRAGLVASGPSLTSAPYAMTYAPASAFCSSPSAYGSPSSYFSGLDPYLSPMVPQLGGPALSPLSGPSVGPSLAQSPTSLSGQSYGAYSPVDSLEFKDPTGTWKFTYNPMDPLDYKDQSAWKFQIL
Chain of ETV5 (P41161 whole entry): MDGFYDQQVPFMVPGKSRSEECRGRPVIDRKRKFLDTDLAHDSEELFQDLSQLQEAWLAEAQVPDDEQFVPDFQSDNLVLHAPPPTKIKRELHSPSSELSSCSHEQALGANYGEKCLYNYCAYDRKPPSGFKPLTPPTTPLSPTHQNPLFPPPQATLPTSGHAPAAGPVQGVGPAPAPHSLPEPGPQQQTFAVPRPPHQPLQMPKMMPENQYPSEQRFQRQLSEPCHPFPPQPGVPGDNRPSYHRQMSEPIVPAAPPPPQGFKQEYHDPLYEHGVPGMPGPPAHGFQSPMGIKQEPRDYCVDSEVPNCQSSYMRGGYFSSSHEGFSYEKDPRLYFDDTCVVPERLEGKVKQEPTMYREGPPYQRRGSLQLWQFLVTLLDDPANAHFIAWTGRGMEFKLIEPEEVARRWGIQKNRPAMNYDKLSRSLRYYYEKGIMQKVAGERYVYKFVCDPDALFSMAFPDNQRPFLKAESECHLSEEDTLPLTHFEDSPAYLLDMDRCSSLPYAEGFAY
Chain of ETV1 (P50549 whole entry): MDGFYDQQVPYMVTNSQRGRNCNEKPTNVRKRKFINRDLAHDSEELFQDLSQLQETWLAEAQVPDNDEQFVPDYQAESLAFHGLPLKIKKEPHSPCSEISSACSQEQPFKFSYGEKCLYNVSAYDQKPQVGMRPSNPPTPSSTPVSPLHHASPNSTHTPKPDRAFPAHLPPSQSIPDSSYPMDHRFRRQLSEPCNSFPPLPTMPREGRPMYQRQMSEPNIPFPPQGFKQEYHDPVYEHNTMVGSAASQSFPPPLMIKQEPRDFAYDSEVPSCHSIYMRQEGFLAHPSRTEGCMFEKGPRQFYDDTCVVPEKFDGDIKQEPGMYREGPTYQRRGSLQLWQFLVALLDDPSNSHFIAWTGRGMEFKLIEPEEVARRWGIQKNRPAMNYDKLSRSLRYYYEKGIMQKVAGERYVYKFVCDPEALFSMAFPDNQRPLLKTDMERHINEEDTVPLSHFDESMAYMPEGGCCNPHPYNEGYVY
Chain of HSF1 (Q00613 whole entry): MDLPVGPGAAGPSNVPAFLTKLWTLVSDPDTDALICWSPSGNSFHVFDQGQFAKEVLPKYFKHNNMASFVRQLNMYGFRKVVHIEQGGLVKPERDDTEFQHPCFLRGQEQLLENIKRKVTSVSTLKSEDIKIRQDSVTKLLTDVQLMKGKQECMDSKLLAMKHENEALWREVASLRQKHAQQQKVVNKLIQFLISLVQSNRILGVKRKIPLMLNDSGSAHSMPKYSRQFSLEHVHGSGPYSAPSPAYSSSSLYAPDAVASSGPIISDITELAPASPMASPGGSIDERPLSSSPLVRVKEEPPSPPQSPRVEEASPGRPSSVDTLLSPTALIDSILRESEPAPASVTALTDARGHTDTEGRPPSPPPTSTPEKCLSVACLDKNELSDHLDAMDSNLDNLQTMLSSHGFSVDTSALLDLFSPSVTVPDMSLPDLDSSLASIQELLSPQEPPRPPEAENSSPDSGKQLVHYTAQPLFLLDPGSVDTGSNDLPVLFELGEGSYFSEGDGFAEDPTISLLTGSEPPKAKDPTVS
Chain of ELF1 (P32519 whole entry): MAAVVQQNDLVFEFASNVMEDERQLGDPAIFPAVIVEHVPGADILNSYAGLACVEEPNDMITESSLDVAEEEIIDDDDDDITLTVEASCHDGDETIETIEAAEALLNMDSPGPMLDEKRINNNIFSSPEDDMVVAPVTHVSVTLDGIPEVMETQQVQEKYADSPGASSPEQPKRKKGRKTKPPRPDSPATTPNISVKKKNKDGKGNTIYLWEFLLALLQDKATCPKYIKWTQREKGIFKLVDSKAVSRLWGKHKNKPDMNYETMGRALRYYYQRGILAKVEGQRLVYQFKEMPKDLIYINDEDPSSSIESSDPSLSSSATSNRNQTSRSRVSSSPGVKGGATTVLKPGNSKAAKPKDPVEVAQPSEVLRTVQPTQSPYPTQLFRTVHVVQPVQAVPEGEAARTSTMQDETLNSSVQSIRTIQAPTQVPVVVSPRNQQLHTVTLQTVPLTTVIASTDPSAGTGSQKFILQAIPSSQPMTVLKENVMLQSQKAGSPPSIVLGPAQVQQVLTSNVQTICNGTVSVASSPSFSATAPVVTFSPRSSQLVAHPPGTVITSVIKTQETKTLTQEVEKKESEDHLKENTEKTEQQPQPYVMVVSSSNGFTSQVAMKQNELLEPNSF

TCCGCA was tested, and the binding signal (FLI1) was 2.2 fold enrichment (6-mer frequency, TF over GST control), the binding signal (ELK1) was 2.22 fold enrichment (6-mer frequency, TF over GST control) and the binding signal (GABPA) was 2.07 fold enrichment (6-mer frequency, TF over GST control). The binding signal (ERG) was 2.03 fold enrichment (6-mer frequency, TF over GST control), the binding signal (ELF1) was 2.01 fold enrichment (6-mer frequency, TF over GST control) and the binding signal (EHF) was 2.03 fold enrichment (6-mer frequency, TF over GST control). The binding signal (SPI1) was 2.85 fold enrichment (6-mer frequency, TF over GST control), the binding signal (SPIB) was 2.18 fold enrichment (6-mer frequency, TF over GST control) and the binding signal (ELK3) was 2.24 fold enrichment (6-mer frequency, TF over GST control). The binding signal (FEV) was 1.91 fold enrichment (6-mer frequency, TF over GST control), the binding signal (ETV5) was 2.24 fold enrichment (6-mer frequency, TF over GST control) and the binding signal (HSF1) was 1.21 fold enrichment (6-mer frequency, TF over GST control). The binding signal (SPIC) was 2.46 fold enrichment (6-mer frequency, TF over GST control), the binding signal (ELF4) was 1.98 fold enrichment (6-mer frequency, TF over GST control) and the binding signal (ELK4) was 1.76 fold enrichment (6-mer frequency, TF over GST control). The binding signal (ETV2) was 1.98 fold enrichment (6-mer frequency, TF over GST control), the binding signal (ELF3) was 2.22 fold enrichment (6-mer frequency, TF over GST control) and the binding signal (CRX) was 1.35 fold enrichment (6-mer frequency, TF over GST control). The binding signal (ETV1) was 2.15 fold enrichment (6-mer frequency, TF over GST control).
